A selection: hits, their analogues and other compounds. The true share with any hit is near 4.7%.
TIM10 inh = TIM10 yeast growth inhibition. S. cerevisiae TIM10 strain growth, BacTiter-Glo luminescence, 24 h. inhibition, % at 10 µM. 330,000 tested, 1.4% active;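 active = inhibition of 40% or more at the single tested concentration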;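 also: wild-type TIM10 isogenic control strain grown at permissive 25 °C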
tim23-1 inh = growth inhibitors of tim23-1 mutant yeast; S. cerevisiae tim23-1 growth, BacTiter-Glo luminescence, 24 h; inhibition, % at 20 µM; 330,000 tested, 1.3% active; AID 463212;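 active = growth inhibition of the mutant yeast at or above 50%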;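 also: temperature-sensitive mutant grown at 25 °C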
PfHsp90 yeast 2 = growth inhibition of yeast expressing Plasmodium Hsp90 | S. cerevisiae expressing PfHsp90, BacTiter-Glo ATP, 48 h; yeast lacking PDR1 and PDR3 efflux regulators | inhibition, % at 9.4 µM | 310,000 tested, 0.32% active | AID 504621;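 active = every replicate shows inhibition above about 80%, whatever the replicate mean, limit read from the data; inconclusive = mean inhibition reaches the set limit but some replicate falls short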
EBI2 block = EBI2 (human) antagonism; AID 651636; inhibition, % at 5 µM; EBI2 beta-arrestin recruitment, luminescence, 7a,25-OHC stimulated; 360,000 tested, 0.81% active; in the data active = inhibition above about 38%;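 also: enzyme fragment complementation signal reports receptor beta-arrestin coupling in cells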
Target sequence (P32249 whole entry, looked up, the tested form may be a part): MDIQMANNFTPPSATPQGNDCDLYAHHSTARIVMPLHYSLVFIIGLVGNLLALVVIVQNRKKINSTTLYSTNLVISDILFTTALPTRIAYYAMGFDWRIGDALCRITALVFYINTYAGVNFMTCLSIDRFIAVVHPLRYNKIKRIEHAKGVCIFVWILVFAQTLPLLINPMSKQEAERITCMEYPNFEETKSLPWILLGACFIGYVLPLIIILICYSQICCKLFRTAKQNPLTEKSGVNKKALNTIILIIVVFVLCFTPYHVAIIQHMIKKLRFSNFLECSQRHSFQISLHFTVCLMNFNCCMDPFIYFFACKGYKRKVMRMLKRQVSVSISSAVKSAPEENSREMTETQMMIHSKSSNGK
SKKanGAS inh = inhibitors of SKKanGAS S. pyogenes growth in kanamycin (SK-promoter or general growth effect); BacTiter-Glo, 6 h; inhibition, % at 7.5 µM; 300,000 tested, 1.3% active; AID 1662;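 active = mean replicate score, as percent of positive control median, at least 50; inconclusive = mean below 50 but one replicate at or above 50; inactive = mean and every replicate below 50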;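 also: strain carries kanamycin resistance gene driven by streptokinase promoter and grows in 40 µg/ml kanamycin; loss of luminescence reflects streptokinase promoter inhibition or plain growth inhibition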
tim10-1 inh = growth inhibitors of tim10-1 mutant yeast. S. cerevisiae tim10-1 ts strain growth, BacTiter-Glo, 24 h. inhibition, % at 20 µM. 330,000 tested, 2.2% active. AID 463190;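 active = inhibition of at least 40%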;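 also: mutant grown at 25 °C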
tim10 confirm = confirmation of TIM10 yeast growth inhibitors; inhibition, % at 10 µM; shares compounds with TIM10 inh; S. cerevisiae tim10 strain growth, BacTiter-Glo luminescence, 24 h; 4,600 tested, 63% active; AID 463215;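 active = inhibition of yeast growth at or above a set limit in either of two replicates at 10 µM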; also: this counterscreen used the strain with wild-type TIM10
tim23-1 confirm = tim23-1 yeast growth inhibition, confirmed; shares compounds with tim23-1 inh; S. cerevisiae tim23-1 growth, BacTiter-Glo luminescence, 24 h; inhibition, % at 20 µM; 4,400 tested, 83% active;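 active = inhibition above about 39% in either of two replicate wells at 20 µM, limit read from the data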;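 also: temperature-sensitive tim23-1 mutant grown at 25 °C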
Of the large screens only hits and unclear results are named; the others gave an inactive call (follow-up assays come after a bar, where shown).

N/C(=N\OC(=O)c1ccc(Cl)cc1Cl)c1ccc(Cl)cc1	TIM10 inh 79, tim23-1 inh 82 | tim10 confirm 85 | tim23-1 confirm 67
Cc1ccc(NC(=O)ON=C2CCCC2)cc1	TIM10 inh 54, tim23-1 inh 53 | tim10 confirm 68 | tim23-1 confirm 47
Oc1ccc(/C=N/Nc2ncc(Br)cn2)c(O)c1	TIM10 inh 67, tim23-1 inh 70 | tim10 confirm inactive | tim23-1 confirm 67
COc1ccc(CNC(=O)c2ccc(-n3ccnc3)c3ccoc23)cc1OC	none (no result: TIM10 inh, tim23-1 inh, PfHsp90 yeast 2, SKKanGAS inh, tim10-1 inh)
O=C(Nc1cccc(Br)c1)c1cc2ccccc2o1	TIM10 inh 47, tim23-1 inh 53 | tim10 confirm 49 | tim23-1 confirm 62
Cc1cc2cc(C=O)c(Cl)nc2cc1C	TIM10 inh 44, tim23-1 inh 64 | tim10 confirm 28 | tim23-1 confirm 81
COc1cc([N+](=O)[O-])cc2sc(NC(=O)c3c(F)cccc3F)nc12	TIM10 inh 47, tim23-1 inh 52 | tim10 confirm 44 | tim23-1 confirm 51
CCCOc1ccc(CSc2nc3ccccc3[nH]2)cc1	TIM10 inh 47, tim23-1 inh 64 (no result: PfHsp90 yeast 2) | tim10 confirm 36 | tim23-1 confirm 49
NNC(=O)c1cc2cc(OC(F)(F)F)ccc2[nH]1	TIM10 inh 50, tim23-1 inh 58 | tim10 confirm 40 | tim23-1 confirm 50
Cc1ccc(N=C2C(=O)Nc3c(C)cccc32)cc1	none
CSc1ccccc1NC(=S)NC1CCCC1	none
Oc1ccc(Br)cc1/C=N/N1CCCCC1	none
O=C(Nc1ncc2c(n1)-c1ccccc1CC2)c1cccs1	none
N#C/C(=C\c1ccc(OCc2cccc(C(=O)O)c2)cc1)C(=O)NCc1ccco1	none
Cc1cccc(/C(N)=N/OC(=O)c2ccc(Cl)cc2Cl)c1	TIM10 inh 86, tim23-1 inh 66 | tim10 confirm 88 | tim23-1 confirm 40
O=C(c1cccs1)N1CCN(c2nnc(-c3ccccc3)c3ccccc23)CC1	TIM10 inh 43, tim23-1 inh 51 (no result: PfHsp90 yeast 2) | tim10 confirm inactive | tim23-1 confirm inactive
Cc1ccc(S(=O)(=O)N2CCN(C(=O)Cn3nc(C)c([N+](=O)[O-])c3C)CC2)cc1	none (no result: SKKanGAS inh)
Cc1cccc(C)c1NC(=O)C(c1ccccc1)n1c(=O)c(-c2ccco2)nc2ccccc21 (stereo not drawn)	none (no result: TIM10 inh, tim23-1 inh, PfHsp90 yeast 2, SKKanGAS inh, tim10-1 inh)
N#C/C(=C\c1ccc(N2CCOCC2)o1)c1nc2ccccc2[nH]1	TIM10 inh 42, tim23-1 inh 54 | tim10 confirm 31 | tim23-1 confirm 74
Cc1cc(/C(N)=N/OC(=O)c2ccccc2Cl)no1	none
CCCC[n+]1ccn(-c2nc3ccccc3nc2[N-]S(=O)(=O)c2ccccc2)c1	none
N/C(=N\OC(=O)c1cc(Cl)ccc1Cl)c1ccccn1	TIM10 inh 58, tim23-1 inh 66 | tim10 confirm 44 | tim23-1 confirm 57
CCOC(=O)c1sc(=NC(=O)c2ccccc2)n(C)c1C	TIM10 inh 71, tim23-1 inh 54 | tim10 confirm 62 | tim23-1 confirm 74
CCc1nnc(N/N=C/c2ccccc2F)n1N	none
COc1ccc(CNC(=O)N2CCN(S(=O)(=O)c3ccccc3)CC2)cc1	none
Oc1ccc(Nc2nc(-c3ccccc3O)nc3ccccc23)cc1	TIM10 inh 47, tim23-1 inh 75 | tim10 confirm 62 | tim23-1 confirm inactive
Cc1ccc(S(=O)(=O)Nc2cccc3cccnc23)c([N+](=O)[O-])c1	TIM10 inh 46, tim23-1 inh 52, SKKanGAS inh inconclusive (no result: PfHsp90 yeast 2) | tim10 confirm 35 | tim23-1 confirm 53
Nc1ccc(-c2nc(-c3ccccc3)nc3ccccc23)cc1	TIM10 inh 56, tim23-1 inh 67 | tim10 confirm 54 | tim23-1 confirm 57
O=C(Nc1cc(-c2nc3ncccc3o2)ccc1Cl)c1ccc([N+](=O)[O-])o1	TIM10 inh 43, tim23-1 inh 86 | tim10 confirm inactive | tim23-1 confirm 86
CCC(CC)C(=O)c1c[nH]c(C(=O)N2CCN(c3ccccc3)CC2)c1	none
Cc1cc([N+](=O)[O-])cc(/C=N\NC(=O)C2COc3ccccc3O2)c1O (stereo not drawn)	TIM10 inh 45, tim23-1 inh 67, SKKanGAS inh 106 | tim10 confirm 36 | tim23-1 confirm 70
CCCn1nnc(NC(=O)c2ccc(-c3cccc(Cl)c3)o2)n1	TIM10 inh 51, tim23-1 inh 69 | tim10 confirm 32 | tim23-1 confirm 74
Cc1ccc2c(c1)C(=O)C(=O)N2CCOc1ccccc1	none
Cc1c(NC(=O)CSc2ccc(Cl)cc2)cccc1-c1nc2cc(Cl)ccc2o1	none
Cc1cccc(N2CCN(S(=O)(=O)c3ccc4c(c3)NC(=O)CS4)CC2)c1C	TIM10 inh 40, tim23-1 inh 63 | tim10 confirm 36 | tim23-1 confirm inactive
CCC1=Nc2cc(C(=O)N3CCCCC3)ccc2Sc2ccc(C)cc21	none
Cc1ccc(NC(=O)N2CCC(C(=O)c3ccc(F)cc3)CC2)cc1	none
Cc1cccc(C)c1N=Nc1c(C)cc(O)cc1C	TIM10 inh 47, tim23-1 inh 63, PfHsp90 yeast 2 112 | tim10 confirm 65 | tim23-1 confirm inactive
CC(=O)Nc1ccc(-c2ccc(NC(C)=O)cc2)cc1	none
O=C(CCN1CCOCC1)c1ccc(N2CCCCC2)cc1	none (no result: SKKanGAS inh)
O=S1(=O)Nc2c(ccc3cccnc23)-c2ccccc21	TIM10 inh 48, tim23-1 inh 70, PfHsp90 yeast 2 151, SKKanGAS inh 112 | tim10 confirm 57 | tim23-1 confirm 47
COc1ccc(CNC(=S)N2CCN(Cc3ccccc3)CC2)cc1	none
O=C(OCc1nnc(-c2cccs2)o1)C1=NN(c2ccccc2)C(=O)CC1	none (no result: SKKanGAS inh)
CCOC(=O)CCCCCN1C(=O)c2cccc3cccc(c23)C1=O	none
COc1ccc(-n2nc(C(=O)NCC(=O)N3CCCC3)c3ccccc3c2=O)cc1Cl	none
S=C(Sc1ccc(Cl)cc1)Sc1ccc(Cl)cc1	TIM10 inh 47, tim23-1 inh 73 (no result: PfHsp90 yeast 2, EBI2 block) | tim10 confirm 42 | tim23-1 confirm 77
O=C(c1ccco1)N1CCN(c2nc(-c3ccc(F)cc3)cs2)CC1	TIM10 inh 44, tim23-1 inh 82 | tim10 confirm inactive | tim23-1 confirm inactive
O=C(/C=C/c1ccccc1)Nc1ccc2c(c1)OCCO2	TIM10 inh 46, tim23-1 inh 54 | tim10 confirm inactive | tim23-1 confirm 70
CC[C@]1(c2ccccc2OC)ON(c2ccccc2C(F)(F)F)C1=O	TIM10 inh 40, tim23-1 inh 57 (no result: PfHsp90 yeast 2, EBI2 block, SKKanGAS inh) | tim10 confirm 69 | tim23-1 confirm 62

Screening results as filed in PubChem.
